High-throughput results as filed in PubChem BioAssay.
DUSP3 inh: DUSP3 (human) phosphatase inhibition; P51452; recombinant VHR phosphatase, pNPP absorbance; inhibition, % at 13.3 µM; 290,000 tested, 0.52% active; in the data active means inhibition above about 50%
Target sequence (P51452 whole entry, looked up): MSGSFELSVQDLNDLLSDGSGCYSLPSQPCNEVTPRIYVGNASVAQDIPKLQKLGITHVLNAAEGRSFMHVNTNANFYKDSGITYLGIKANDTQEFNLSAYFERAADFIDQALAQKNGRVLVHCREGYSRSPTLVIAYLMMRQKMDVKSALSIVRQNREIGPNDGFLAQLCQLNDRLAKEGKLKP
CCHF vOTU inh: blocks the CCHF virus ovarian tumor domain protease; CCHFV vOTU protease, Pep-AMC fluorescence; inhibition, % at 11.5 µM; 370,000 tested, 0.55% active; AID 651958; in the data active means inhibition above about 30%; further: 0% = vehicle wells with enzyme and 100% = no enzyme wells
PriA SSB inh: blocks PriA binding to SSB C-terminal tail | AlphaScreen SSBct-PriA binding, biotinylated peptide | inhibition, % at 33 µM | 430,000 tested, 0.6% active; in the data active means inhibition mostly above about 37%, no sharp cut-off; inactive means mostly below about 20%;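 further: plate controls were negative control peptide for no effect and reference peptide for full effect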
BH1578 lux ind: inducers of Vibrio cholerae quorum light production without autoinducers | V. cholerae BH1578 lux reporter, luminescence, 6 h | AID 588436 | activation, % at 18.7 µM | 350,000 tested, 0.16% active; in the data active means activation mostly above about 9.7%, no sharp cut-off
SARS 3CLpro inh: SARS-CoV 3CLpro protease inhibition | P0C6X7 | recombinant SARS-CoV 3CLpro, quenched FRET peptide cleavage | inhibition, % at 6 µM | 290,000 tested, 0.14% active; in the data active means inhibition above about 12%
TcdB inh: blocks C. difficile toxin B glycohydrolase activity; P18177; TcdB glycohydrolase enzymatic assay, plate reader; inhibition, % at 9.99 µM; 350,000 tested, 0.24% active; in the data active means inhibition above about 10%
* marks the source's active call; other numbers are inactive results; i = inactive; nt = no result shown. An excerpt weighted towards active compounds, which were near 1.3% of everything screened.

SMILES | DUSP3 inh | CCHF vOTU inh | PriA SSB inh | BH1578 lux ind | SARS 3CLpro inh | TcdB inh
COc1ccc2nc(N(Cc3cccnc3)C(=O)C(c3ccccc3)c3ccccc3)sc2c1 | nt | nt | 6 | nt | nt | nt
O=C(CC(NCc1ccco1)C(=O)O)NN(c1ccccc1)c1ccccc1 (stereo not drawn) | nt | nt | -4 | nt | nt | nt
COc1cccc(CNCCc2c[nH]c3ccccc23)c1OCc1ccccc1 | 60* | 0 | 45* | 0 | 1 | 1
Cc1ccc(C=NNc2nncn2N)cc1 | nt | nt | -9 | nt | nt | nt
COP(=O)(OC)c1nc(-c2ccc(C)cc2)oc1N1CCCCC1 | -18 | -79 | 51* | i | -1 | 0
CC1CCN(Cc2c(C(=O)NN=Cc3cc(Br)ccc3O)nnn2-c2nonc2N)CC1 | nt | nt | -14 | nt | nt | nt
CCc1nc2scc(-c3ccccc3)c2c(=O)n1N | -9 | -4 | 5 | 1 | 4 | nt
Cn1c(-c2ccc(Cl)cc2)cnc1N | 24 | -8 | 54* | 0 | 5 | nt
O=c1[nH]ncc2c3ccccc3n(Cc3ccccc3)c12 | 19 | 12 | -3 | -1 | 3 | nt
O=Cc1ccc(O)c2ncccc12 | 28 | nt | 94* | 1 | 4 | nt
CCOC(=O)C1=c2s/c(=C\c3cccnc3)c(=O)n2C(N)=C(C(=O)OC)C1c1cccnc1 (stereo not drawn) | 52* | 19 | nt | -1 | 1 | nt
O=c1c2ccc(Cl)cc2[nH]c(=S)n1-c1cccnc1 | 7 | 19 | -15 | -1 | 3 | 10*
Cc1ccc(S(=O)(=O)N(C)CC(=O)Nc2c(C)cccc2C)cc1 | nt | nt | -6 | nt | nt | nt
Cc1ccc(NC(=O)CS(=O)(=O)c2cn(C)c3ccccc23)c(C)c1 | 30 | 1 | 104* | 0 | nt | 2
Fc1ccc(N=C2NN=C(c3cc(F)ccc3F)CS2)cc1 | -12 | -10 | 50* | i | 1 | 1
CSc1ccc(CCC(=O)NC[C@H]2CCCN2c2nc3ccccc3o2)cc1 | nt | nt | -10 | nt | nt | nt
CN(C)CCCN(C(=O)c1sc2ccccc2c1Cl)c1nc2c(F)cccc2s1 | -2 | 3 | 13 | -1 | -2 | nt
Cc1ccc(CNC(=O)C2CCN(c3nn4c(=O)cc(C)nc4s3)CC2)cc1 | -17 | 4 | -1 | i | 2 | 0
CCOC(=O)N1CCN(C2=C(NS(=O)(=O)c3ccccc3)C(=O)c3ccccc3C2=O)CC1 | -18 | 89* | 2 | 0 | 0 | 1
O=[N+]([O-])c1cc(CN2CCCC2)ccc1Sc1ccc(Cl)cc1 | 31 | 0 | 43* | 0 | 5 | 0
COc1ccc(N2CCN(C(CNC(=O)C(=O)NCc3cccs3)c3ccco3)CC2)cc1 (stereo not drawn) | 14 | 12 | 4 | -2 | 4 | 0
COc1cc(/C=C(\C#N)C(=O)N2CCCCC2)ccc1O | 0 | -11 | -9 | 1 | -3 | 14*
O=C(NNC(=O)c1cccn(Cc2ccc(F)cc2)c1=O)c1ccco1 | nt | nt | -3 | nt | nt | nt
CCn1cc(NC(=O)Nc2ccc(OC(F)F)cc2)c2ccccc21 | nt | nt | 40* | nt | nt | nt
CCCCC(=O)Nc1sc2c(c1-c1nc3ccccc3s1)CCN(C(C)=O)C2 | 15 | nt | nt | nt | 5 | nt
SMILES | DUSP3 inh | CCHF vOTU inh | PriA SSB inh | BH1578 lux ind | SARS 3CLpro inh | TcdB inh
Nc1nc(-c2cccc(S(=O)(=O)N3CCCC3)c2)cs1 | nt | nt | -6 | nt | nt | nt
N#Cc1c(-c2ccccc2)c(-c2ccccc2)nn(CC(=O)NNC(=O)Nc2ccc(Cl)c(Cl)c2)c1=O | -15 | 4 | 52* | i | 2 | nt
Cc1nc(-c2ccco2)sc1CNC(=O)c1ccccc1C(F)(F)F | nt | nt | 5 | nt | nt | nt
O=C(CNS(=O)(=O)c1ccccc1)N/N=C/c1ccc(O)cc1 | 11 | -2 | nt | i | 5 | 14*
Cc1ccc(-n2[nH]c(C)c(/C=N/Nc3ccc([N+](=O)[O-])cc3[N+](=O)[O-])c2=O)cc1C | 50* | -1 | nt | i | -3 | nt
CCOC(=O)c1c(-c2ccc(OCC)cc2)csc1NC(=O)c1ccco1 | nt | nt | -10 | nt | nt | nt
Cc1ccccc1N1CCN(Cc2c[nH]c3ccccc23)CC1 | 4 | -8 | -4 | -1 | -3 | 2
CCC(=O)Nc1nnc(S(=O)(=O)N2c3ccccc3CC2C)s1 (stereo not drawn) | -6 | -5 | 100* | 0 | 3 | 2
Cn1cccc1C=NNC(=O)c1cc(-c2cccs2)nc2ccccc12 | nt | nt | 56 | nt | nt | nt
COc1ccc(Nc2nc(OC)nc(OC)n2)cc1 | 19 | -18 | -3 | 0 | -1 | -1
O=C(CN1CCc2nc(NC(=O)C3CCC3)sc2C1)Nc1cc(C(F)(F)F)ccc1Cl | nt | nt | -8 | nt | nt | nt
O=C(C1CN(S(=O)(=O)C2CC2)C1)N1CCN(c2ccc(C(F)(F)F)cn2)CC1 | nt | nt | -12 | nt | nt | nt
CCC(=O)N1CCN(c2ccc(NC(=S)NC(=O)c3cccc([N+](=O)[O-])c3)cc2)CC1 | 47 | 1 | 7 | 33* | 1 | nt
N#Cc1nc(COc2ccc(Cl)cc2Cl)oc1N1CCOCC1 | 8 | -2 | 56* | 0 | 6 | nt
COc1ccccc1N1C(=O)c2cccnc2C1=O | 22 | -9 | -6 | i | 3 | 1
Cc1cc(=O)n(CCNC(=O)c2c[nH]c(=O)[nH]2)cn1 | nt | nt | -8 | nt | nt | nt
Oc1ccccc1-c1cnc2cccnn12 | nt | -10 | nt | -1 | nt | 47*
CSc1ccccc1C(=O)OCc1cc(-c2cccs2)on1 | nt | nt | -18 | nt | nt | nt
CN(CC1CCCO1)S(=O)(=O)c1ccc(C(=O)Nc2nc(-c3cccnc3)cs2)cc1 (stereo not drawn) | nt | nt | 9 | nt | nt | nt
COc1ccccc1CNC(=O)C(=O)c1cn(CC(=O)N2CCCC2)c2ccccc12 | 52* | 10 | 0 | -2 | -3 | 1
COc1ccc(Cn2c(C)nc3c(c2=O)c2nc4ccccc4nc2n3Cc2ccco2)cc1 | nt | 12 | -11 | 0 | nt | 3
COc1ccccc1NC(=O)c1sc(=S)n(-c2ccc(Cl)cc2)c1N | nt | nt | 36* | nt | nt | nt
Cc1nnc(NN=Cc2cc(C)n(-c3ccc(F)cc3)c2C)n1N | nt | nt | 32 | nt | nt | nt
CCOC(=O)CSc1nc2c(sc(=S)n2-c2ccccc2)c(=O)n1-c1ccc(OC)cc1OC | 53* | -6 | -7 | i | -5 | 1
CN(C)C(=O)c1n[nH]c2c1CN(S(C)(=O)=O)CC2 | nt | nt | -5 | nt | nt | nt
SMILES | DUSP3 inh | CCHF vOTU inh | PriA SSB inh | BH1578 lux ind | SARS 3CLpro inh | TcdB inh
Nc1cc2c3c(cccc3c1)C(=O)N(O)C2=O | nt | nt | -17 | nt | nt | nt
O=C(Nc1ccccc1Br)C1CCN(Cc2nc(-c3ccccc3)no2)CC1 | nt | nt | -8 | nt | nt | nt
CC(C)(Cc1ccc(O)cc1)NC(=O)SCc1ccccc1 | 51* | 7 | 5 | 0 | 6 | 2
CCCN1CCCc2cc(CN)ccc21 | 44 | 100* | 32 | i | -4 | nt
COc1ccc2cc3[n+](cc2c1O)CCc1cc2c(cc1-3)OCO2 | nt | 101* | nt | nt | nt | -1
O=C(NC(=S)NCc1ccccc1)c1cccnc1 | 19 | -8 | -6 | i | -2 | 16*
CCN1CCCc2cc(CCNC(=O)Nc3ccccc3)ccc21 | nt | nt | 63* | nt | nt | nt
